Tests used:
Conditions in all cases: concentration: 1 μM, replicates: in singlicate; n = 1
PIP5K2C = tested on: T1, PIP5K2C
T1 construct: gene PIP4K2C

PKAC-alpha = tested on: T2, PKAC-alpha
T2 construct: gene PRKACA

PKAC-beta = tested on: T3, PKAC-beta
T3 construct: gene PRKACB

PKMYT1 = tested on: PKMYT1
PKN1 = tested on: PKN1
PKN2 = tested on: PKN2
PLK1 = tested on: PLK1
PLK2 = tested on: PLK2
PLK3 = tested on: PLK3
PLK4 = tested on: PLK4
PRKCD = tested on: PRKCD
PRKCE = tested on: PRKCE
PRKCH = tested on: PRKCH
PRKCI = tested on: PRKCI
PRKCQ = tested on: PRKCQ
PRKD1 = tested on: PRKD1
PRKD2 = tested on: PRKD2
PRKD3 = tested on: PRKD3
PRKG1 = tested on: PRKG1
PRKG2 = tested on: PRKG2
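Note: KINOMEscan kinase panel screen.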

SMILES | %Inh (PIP5K2C) [%] | %Inh (PKAC-alpha) [%] | %Inh (PKAC-beta) [%] | %Inh (PKMYT1) [%] | %Inh (PKN1) [%] | %Inh (PKN2) [%] | %Inh (PLK1) [%] | %Inh (PLK2) [%] | %Inh (PLK3) [%] | %Inh (PLK4) [%] | %Inh (PRKCD) [%] | %Inh (PRKCE) [%] | %Inh (PRKCH) [%] | %Inh (PRKCI) [%] | %Inh (PRKCQ) [%] | %Inh (PRKD1) [%] | %Inh (PRKD2) [%] | %Inh (PRKD3) [%] | %Inh (PRKG1) [%] | %Inh (PRKG2) [%]
COC(=O)c1c(-c2ccccc2)c2cc(Cl)ccc2c(=O)n1Cc1ccc(S(C)(=O)=O)cc1 | 0 | 5 | 0 | 1 | 0 | 0 | 0 | 6 | 9 | 26 | 0 | 0 | 0 | 8 | 19 | 33 | 0 | 0 | 0 | 12
Cl.Fc1ccccc1COc1ccc(Nc2ncnc3ccc(-c4nnc(C(F)(F)F)o4)cc23)cc1Cl [GW424170] | 7 | 0 | 0 | 0 | 0 | 0 | 0 | 0 | 0 | 0 | 0 | 0 | 2 | 15 | 0 | 0 | 0 | 0 | 0 | 4
COC(=O)c1cccc(NC(=O)NCCNc2ccnc(Nc3ccc(F)cc3)n2)c1 [GSK1379883] | 22 | 3 | 0 | 10 | 3 | 0 | 4 | 0 | 0 | 0 | 0 | 6 | 34 | 24 | 0 | 21 | 35 | 0 | 7 | 0
CCc1nc(-c2cccc(C)c2)c(-c2ccnc(NC(=O)c3ccccc3)c2)s1 | 99.1 | 0 | 0 | 0 | 13 | 0 | 0 | 5 | 9 | 17 | 20 | 2 | 4 | 2 | 0 | 0 | 0 | 0 | 0 | 0
CSc1ccc(NC2=C(c3ccccc3Cl)C(=O)NC2=O)cc1 [SB-342411] | 0 | 74 | 0 | 25 | 36 | 0 | 8 | 0 | 0 | 13 | 26 | 0 | 7 | 0 | 0 | 5 | 2 | 28 | 0 | 13
Cc1cc(N2CCC(NS(=O)(=O)c3ccc(F)cc3)CC2)nc(Nc2cccc(C#N)c2)n1.O=C(O)C(F)(F)F [GSK1653537] | 4 | 3 | 0 | 0 | 23 | 0 | 5 | 0 | 0 | 0 | 3 | 0 | 27 | 12 | 19 | 35 | 31 | 43 | 3 | 0
Nc1nc(-c2ccc3c(N)n[nH]c3c2)cc(N2CCCCC2)n1 [GSK2228768] | 0 | 56 | 0 | 13 | 18 | 0 | 0 | 0 | 0 | 0 | 0 | 0 | 0 | 6 | 17 | 0 | 4 | 6 | 0 | 8
C[C@@H]1CCN(C(=O)CO)C[C@@H]1N(C)c1ncnc2[nH]ccc12 | 0 | 0 | 93.7 | 100 | 20 | 21 | 0 | 0 | 12 | 3 | 22 | 54 | 0 | 0 | 0 | 17 | 6 | 7 | 95.3 | 0
COc1cc2ncnc(Nc3ccc(OCc4ccccc4Br)c(Cl)c3)c2cc1OC.Cl [GI261590] | 41 | 0 | 0 | 3 | 100 | 0 | 3 | 0 | 0 | 0 | 0 | 8 | 0 | 33 | 100 | 4 | 0 | 0 | 0 | 0
CC(C)N1CCC(n2cnc(-c3ccc(F)cc3)c2-c2ccnc(N)n2)CC1 [SB-223132] | 62 | 0 | 22 | 0 | 0 | 0 | 0 | 0 | 0 | 0 | 9 | 0 | 0 | 29 | 0 | 18 | 0 | 0 | 2 | 2
O=C(NCCCN1CCCC1=O)c1cnc(NCc2cc(Cl)ccc2Cl)nc1NC1CCNCC1 | 2 | 0 | 0 | 0 | 20 | 11 | 0 | 0 | 0 | 5 | 13 | 40 | 0 | 0 | 0 | 3 | 0 | 29 | 0 | 0
Fc1ccc(Nc2nccc(-c3c(-c4ccc(Cl)cc4)nn4ncccc34)n2)cc1F [GW829058] | 20 | 15 | 24 | 4 | 4 | 13 | 32 | 36 | 20 | 29 | 0 | 18 | 0 | 22 | 0 | 0 | 0 | 9 | 3 | 17
COc1ccc(Nc2nccc(N3CCC(NC(=O)Nc4ccc5c(c4)OCO5)C3)n2)cc1 (stereo not drawn) [GSK1379745] | 44 | 5 | 5 | 0 | 38 | 0 | 8 | 0 | 0 | 0 | 8 | 10 | 12 | 25 | 2 | 1 | 0 | 25 | 20 | 0
FC(F)(F)c1ccc(-c2nn3ncccc3c2-c2ccnc(Nc3cccc(C(F)(F)F)c3)n2)cc1 [GW828205] | 3 | 0 | 24 | 15 | 0 | 0 | 0 | 0 | 18 | 0 | 16 | 0 | 0 | 30 | 0 | 7 | 6 | 0 | 5 | 16
Cl.c1ccc(Cn2ncc3cc(Nc4ncnc5ccccc45)ccc32)cc1 [GW273749] | 0 | 0 | 0 | 0 | 13 | 0 | 2 | 0 | 2 | 0 | 0 | 0 | 0 | 0 | 0 | 0 | 2 | 22 | 5 | 0
Cl.O=S(=O)(c1cccc(F)c1)c1ccc(Nc2ncnc3cc(Br)sc23)cc1Cl [GSK306886] | 60 | 0 | 0 | 26 | 19 | 0 | 0 | 0 | 0 | 26 | 0 | 45 | 0 | 0 | 0 | 7 | 13 | 4 | 0 | 23
COc1ccc(NC(=O)Nc2ccc(C)c(-c3ccc(C(=O)Nc4ccncc4)cc3)c2)cc1 [GSK1398475] | 0 | 8 | 0 | 0 | 0 | 0 | 0 | 0 | 0 | 0 | 0 | 3 | 0 | 0 | 0 | 0 | 11 | 5 | 0 | 0
Cc1ccc(C)c(NC(=O)NCCNc2ccnc(Nc3ccc(F)cc3)n2)c1 [GSK1379878] | 25 | 0 | 0 | 0 | 0 | 0 | 4 | 0 | 0 | 0 | 0 | 0 | 0 | 0 | 0 | 1 | 0 | 0 | 0 | 0
Oc1ccc2ncnc(Nc3ccc(OCc4ccccc4)cc3)c2c1 [GI262866] | 40 | 0 | 0 | 5 | 1 | 0 | 0 | 0 | 0 | 0 | 0 | 0 | 6 | 27 | 15 | 0 | 0 | 30 | 0 | 0
Fc1cccc(COc2ccc(Nc3ncnc4sc(-c5ccc[nH]5)cc34)cc2Cl)c1 [GW707818] | 25 | 0 | 0 | 0 | 32 | 1 | 0 | 7 | 19 | 0 | 0 | 14 | 100 | 9 | 0 | 26 | 54 | 0 | 0 | 10
Cc1ccc(NC(=O)c2cccc(C#N)c2)cc1-c1ccc(C(=O)Nc2ccncc2)cc1 [GSK1398463] | 0 | 0 | 0 | 0 | 28 | 0 | 0 | 0 | 0 | 2 | 7 | 5 | 27 | 0 | 0 | 0 | 12 | 31 | 2 | 0

From publication PMC5540273 (PLoS ONE, 2017)
